Measurements as given in PubChem BioAssay (NCI).
The panel holds about 83,000 compounds, 20% with a hit somewhere; the sample as a whole holds those more often.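 Percent growth is the endpoint: 0 to 100 indicates growth inhibition (40 means 60% inhibition), 0 means no net growth, and negative values indicate cell death.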 Activity calls are given as the source filed them. The calls were made as follows: active = growth percent below 10; inactive = the rest.

system: HL-60(TB) leukemia; test: NCI-60 one-dose screen, 48 h (100 = growth as untreated, 0 = no growth, -100 = all killed); details: 10 µM unless noted

SMILES | growth
Cc1cc(Cc2cc(C)c(N)cc2N)c(N)cc1N | 85.6% (inactive)
O=c1ccc(=O)n(-c2nc(-c3ccc([N+](=O)[O-])cc3)cs2)[nH]1 | 89% (inactive)
O=C(NO)c1ccc(Cn2c(=O)n(-c3ccccc3F)c(=O)c3ccccc32)cc1 | -1.46% (active)
O=C(Nc1cccc(Br)c1)c1cc(=O)[nH]c2ccccc12 | 108% (inactive)
O=C(c1ccccc1)[C@@H](c1ccccc1)[C@]1(O)C(=O)Nc2ccccc21 | 107% (inactive)
COc1ccc(C(O)c2cc3c(N)c(C(=O)Nc4cccc5ccccc45)sc3nc2C)cc1 (centres undefined) | -1.39% (active)
COc1ccc(/C=c2\c(=O)n(-c3ccccc3)c3nn4c(n23)=NNC42CCCCC2)cc1 | 110% (inactive)
COc1cc(-c2c3c(cn2S(=O)(=O)c2ccccc2)-c2nc(N)sc2CC3)cc(OC)c1OC | 13.2% (inactive)
Nc1nc(N=Nc2ccc(O)cc2)cc(=O)[nH]1 | 95.6% (inactive)
O=C(Nc1ccc(N2CCCCC2)c(Cl)c1)c1ccc(Br)o1 | 46.3% (inactive)
COc1ccc(/C=N\NC(=O)CN2CCN(c3cc4c(cc3F)c(=O)c(C(=O)N/N=C/c3ccc(OC)cc3)cn4C3CC3)CC2)cc1 | 86.6% (inactive)
COc1cc(C2CC(c3cccc(Nc4ccncc4)c3)=Nc3c(N)ncnc3N2)cc(OC)c1OC (centres undefined) | 83.7% (inactive)
Brc1ccc2c(c1)-c1ccccc1C1=NCCN12 | 18.2% (inactive)
CCCC(C(=O)OCC)C(C)OC(=O)OCC (centres undefined) | 87.8% (inactive)
OC(c1ccccc1)(c1ccccc1)c1ccccc1-c1ccccc1 | 82% (inactive)
N/C(=N\O)c1ccncc1 | 102% (inactive)
COc1cc(Nc2c3ccc(Cl)cc3nc3ccc(OC)cc23)c2ncccc2c1 | 49.5% (inactive)
CC(/C=N/NC(N)=S)Cc1ccc(C(C)C)cc1 (centres undefined) | 44.3% (inactive)
CC1(C)NCCC[C@]2(C)[C@H]3CC[C@H]4[C@H]5[C@H](C(=O)/C=C/c6cccnc6)CCC[C@]5(CO)CC[C@@]4(C)[C@]3(C)CC[C@@H]12 | 23.9% (inactive)
CC(C)CCSc1nc(Nc2ccccc2)c(C#N)c(-c2ccccc2)n1 | 76.5% (inactive)

SMILES | growth
c1ccc2c(-c3nc(-c4c[nH]c5ncccc45)cs3)c[nH]c2c1 | 88% (inactive)
Cc1ccc(NC(=O)c2sc3nc4c(cc3c2N)C(=O)CCC4)cc1C | -10.6% (active)
CC(=O)Cc1nsc(NC(=O)c2cc(-c3cc(Cl)ccc3Cl)oc2C)n1 | 94.3% (inactive)
O=c1c2cccc(F)c2sc2c(N3CCNCC3)nc3ccccc3c12 | 30.9% (inactive)
CCCCCCc1cc(N=Nc2ccc(S(=O)(=O)Nc3cc(C)nc(C)n3)cc2)c(O)cc1O | 94.4% (inactive)
CS(=O)(=O)N1CCN(Cc2cc3nc(-c4cccc5[nH]ncc45)nc(N4CCOCC4)c3s2)CC1 | 23.6% (inactive)
N#Cc1c(-c2cccc(Cl)c2)cc(-c2cccc(F)c2)[nH]c1=O | -58.3% (active)
CCOC(=O)Cn1nnc(-c2ccc(OCc3ccccc3F)cc2)n1 | 102% (inactive)
C/C=C(/C)n1cnc2c(Nc3ccccn3)nc(Cl)nc21 | 107% (inactive)
CC(C)(C)c1ccc(OCCOC(=O)CBr)cc1 | 75.2% (inactive)
CCOc1ccc(NC(=O)CSc2oc(-c3ccccc3)nc2S(=O)(=O)c2ccc(C)cc2)cc1 | 65.6% (inactive)
COc1ccc2c(c1)OC1=C(C(=O)OC1)C2c1cc(OC)c(OC)c(OC)c1 (centres undefined) | 5.99% (active)
Nc1ccc2c(c1)C(=O)NC2=O | 71.1% (inactive)
O=[N+]([O-])c1ccc2[nH]c(=S)n(/C=C(/c3ccc(Cl)cc3Cl)S(=O)(=O)Cc3ccc(Cl)cc3Cl)c2c1 | 101% (inactive)
Cn1cnc([N+](=O)[O-])c1/C=C1\Oc2ccc(Br)cc2C1=O | 75.5% (inactive)
CCCCCCCCCOc1c(OC)cc(C2CC(=O)Nc3c2c(C)nn3-c2nc3ccccc3[nH]2)cc1OC (centres undefined) | 9.26% (active)
COc1cc(/C=C/C(=O)N2CCN(C(=O)c3cc(OC)c(OC)c(OC)c3)CC2)ccc1OCCCN1C(=O)c2cccc3cccc(c23)C1=O | 56.7% (inactive)
NS(=O)(=O)c1ccc(N2N=C(c3cccs3)CC2c2ccccc2O)cc1 (centres undefined) | -25.9% (active)
C=C1C(=O)O[C@H]2[C@H]1CC/C(Cn1cc(-c3ccc(F)cc3)nn1)=C\CC[C@@]1(C)O[C@@H]21 | -18.8% (active)
